The whole screen tested about 5,500 compounds, of which about 2,000 (36%) were called active. About 18% were inconclusive and are not listed. Cut-off read from the data, not from the text of the source: active = normalized growth mostly below about 0.91 (no sharp cut-off); inconclusive = no clear call, values can overlap the other calls; inactive = mostly above about 0.92. The list shows a part of the results.
Assay: chemical genetic growth profiling, strain panel (AID 1159580);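 note: tested at 20 µM; growth read once vehicle control cultures reached saturation at 30 °C; 1 = growth at the plate median or of vehicle wells; lower values mean less growth of the strain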
Settings: S. cerevisiae deletion strains, growth OD

Measured: normalized growth

O=c1cc(N2CCOCC2)oc2c(-c3ccccc3)cccc12
inactive: locus YAL013W, strain DEP1, active compounds read low 1.03 | locus YAL040C, strain CLN3, active compounds read low 0.996 | locus YCL061C, strain MRC1 (second series), active compounds read low 1.01 | locus YDR150W, strain NUM1, active compounds read low 0.992 | locus YDR363W, strain ESC2, active compounds read low 0.995 | locus YER002W, strain NOP16, active compounds read low 1 | locus YMR263W, strain SAP30, active compounds read low 0.992 | locus YNL175C, strain NOP13, active compounds read low 0.996 | locus YNL197C, strain WHI3, active compounds read low 0.991 | locus YNL224C, strain SQS1, active compounds read low 0.999 | locus YNL322C, strain KRE1, active compounds read low 1.01 | locus YOR083W, strain WHI5 (second series), active compounds read low 0.986 | locus YPL241C, strain CIN2, active compounds read low 0.998

COc1ccccc1-c1cc(=O)c2cccc(OC)c2o1
inactive: locus YBR229C, strain ROT2, active compounds read low 0.972 | locus YCL029C, strain bik1, active compounds read low 0.987 | locus YDL035C, strain GPR1, active compounds read low 0.894 | locus YDL074C, strain BRE1, active compounds read low 0.824 | locus YDL101C, strain DUN1, active compounds read low 0.909 | locus YDL185W, strain tfp1, active compounds read low 0.986 | locus YDR101C, strain arx1, active compounds read low 0.928 | locus YDR162C, strain NBP2, active compounds read low 0.857 | locus YDR388W, active compounds read low 0.97 | locus YER110C, active compounds read low 1.01 | locus YER155C, strain BEM2, active compounds read low 0.93 | locus YGL078C, strain dbp3, active compounds read low 0.991 | locus YHR079C, strain IRE1 (second series), active compounds read low 0.993 | locus YHR094C, strain hxt1, active compounds read low 1 | locus YHR200W, strain rpn10, active compounds read low 0.939 | locus YIL073C, strain SPO22, active compounds read low 0.875 | locus YIL125W, strain kgd1, active compounds read low 0.989 | locus YIR030C, strain dcg1, active compounds read low 0.977 | locus YJL134W, strain LCB3, active compounds read low 0.974 | locus YJL168C, strain set2, active compounds read low 0.977 | locus YJL187C, strain SWE1 (second series), active compounds read low 0.885 | locus YJR043C, strain POL32, active compounds read low 0.864 | locus YKL009W, strain mrt4, active compounds read low 0.978 | locus YKL068W, active compounds read low 0.998 | locus YKL085W, strain MDH1 (second series), active compounds read low 0.977 | locus YKL085W, strain MDH1, active compounds read low 0.977 | locus YKL190W, strain CNB1, active compounds read low 0.938 | locus YLR039C, strain RIC1, active compounds read low 0.84 | locus YLR058C, strain SHM2, active compounds read low 0.911 | locus YLR102C, strain apc9, active compounds read low 1.01 | locus YLR262C, strain YPT6, active compounds read low 0.855 | locus YLR268W, strain sec22, active compounds read low 0.924 | locus YML016C, strain PPZ1, active compounds read low 0.956 | locus YML032C, strain rad52, active compounds read low 0.92 | locus YML124C, strain tub3, active compounds read low 0.972 | locus YMR078C, strain ctf18, active compounds read low 0.986 | locus YMR307W, strain GAS1, active compounds read low 0.843 | locus YNL067W, strain RPL9B, active compounds read low 0.896 | locus YNL153C, strain GIM3, active compounds read low 0.903 | locus YNL250W, strain rad50, active compounds read low 0.997 | locus YNL271C, strain bni1, active compounds read low 0.983 | locus YNL298W, strain CLA4, active compounds read low 0.963 | locus YNR052C, strain pop2, active compounds read low 0.964 | locus YOL012C, strain htz1 1.7 | locus YOR061W, strain CKA2, active compounds read low 0.976 | locus YOR069W, strain VPS5, active compounds read low 0.951 | locus YOR136W, strain idh2, active compounds read low 0.992 | locus YOR144C, strain elg1, active compounds read low 0.967 | locus YOR316C, strain cot1, active compounds read low 0.991 | locus YPL055C, strain LGE1, active compounds read low 0.826 | locus YPR119W, strain clb2, active compounds read low 1 | locus YPR141C, strain kar3, active compounds read low 1 | locus YPR163C, strain tif3, active compounds read low 0.924 | locus YPR167C, strain met16, active compounds read low 0.964 | strain wtn01, active compounds read low 0.918
active: locus YBR021W, strain FUR4, active compounds read low 0.795 | locus YDL134C, strain PPH21, active compounds read low 0.865 | locus YDL192W, strain arf1, active compounds read low 0.867 | locus YDR318W, strain mcm21, active compounds read low 0.915 | locus YDR502C, strain sam2, active compounds read low 0.906 | locus YEL061C, strain CIN8, active compounds read low 0.902 | locus YER167W, strain BCK2, active compounds read low 0.899 | locus YGL086W, strain mad1, active compounds read low 0.908 | locus YGL248W, strain PDE1, active compounds read low 0.865 | locus YGR135W, strain pre9, active compounds read low 0.869 | locus YGR229C, strain SMI1, active compounds read low 0.617 | locus YGR252W, strain gcn5, active compounds read low 0.714 | locus YHR030C, strain SLT2, active compounds read low 0.753 | locus YHR129C, strain ARP1, active compounds read low 0.882 | locus YIL066C, strain RNR3, active compounds read low 0.814 | locus YJL095W, strain BCK1, active compounds read low 0.562 | locus YKR001C, strain vps1, active compounds read low 0.855 | locus YLR330W, strain CHS5, active compounds read low 0.798 | locus YLR342W, strain FKS1 (second series), active compounds read low 0.732 | locus YLR371W, strain rom2, active compounds read low 0.839 | locus YLR418C, strain cdc73, active compounds read low 0.642 | locus YMR223W, strain ubp8, active compounds read low 0.886 | locus YNL233W, strain BNI4, active compounds read low 0.795 | locus YNL307C, strain MCK1, active compounds read low 0.758 | locus YOL147C, strain pex11, active compounds read low 0.924 | locus YOR184W, strain ser1, active compounds read low 0.758

Source: PubChem BioAssay AID1159580 (chemical genetic matrix, 2015)
